Structures can show the parent of a compound that is named as a salt.
How the values were obtained:
Settings in all cases: 20 µM
[1] = tested on: Salmonella enterica typhimurium; test: growth AUC normalised to DMSO control (fraction of control); higher = less growth inhibition, active = hit call of the paper
How it was run: (§1)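 Three biological replicates were carried out, with OD578 read hourly for 24 h. Before inoculation at a starting OD578 of 0.01, pathogens were passaged anaerobically twice; plates were pre-reduced mGAM containing 20 μM compound and 1% DMSO, sealed with breathable membranes, and the Haemophilus parainfluenzae medium carried added hemin and NAD. Area under each growth curve was calculated by the trapezoidal rule up to the exponential-to-stationary transition and normalised to DMSO controls on the same plate.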

Shigella flexneri = test: as above
How it was run: as §1

Vibrio cholerae = test: as above
How it was run: as §1

[2] = tested on: Yersinia pseudotuberculosis; test: as above
How it was run: as §1

P. vulgatus RND KO = test: growth AUC normalised to DMSO control (median) (fraction of control); higher = less growth inhibition, active = hit call of the paper
How it was run: (§2)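 In 96-well plates of mGAM seeded at OD578 0.01, strains that had been passaged twice overnight without oxygen were exposed to approved-drug library compounds at 20 μM with 1% DMSO. Hourly OD578 readings were taken for 24 h in an anaerobic incubator. The trapezoidal-rule area under the curve, with curves truncated at entry into stationary phase, was expressed relative to same-plate vehicle wells as the median of three biological replicates.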

P. vulgatus WT = test: as above
How it was run: as §2

[3] = tested on: S. enterica typhimurium WT; test: as above
How it was run: as §2

[4] = tested on: S. enterica typhimurium tolC KO; test: as above
How it was run: as §2

Measured: growth AUC normalised to DMSO control
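For growth AUC normalised to DMSO control (median) in this document: active when median AUC fell below 0.1.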

CC(CN(C)C)CN1c2ccccc2Sc2ccccc21 (configuration not stated) [Trimeprazine tartrate]
inactive: [1] 0.988 | Shigella flexneri 0.952 | Vibrio cholerae 0.895 | [2] 0.999 | P. vulgatus RND KO 0.799 | P. vulgatus WT 0.792 | [3] 1 | [4] 0.972

CC12CC3CC(C)(C1)CC(N)(C3)C2 [Memantine hydrochloride]
inactive: [1] 0.997 | Shigella flexneri 0.99 | Vibrio cholerae 1.01 | [2] 0.985 | P. vulgatus RND KO 1.01 | P. vulgatus WT 1.02 | [3] 1.01 | [4] 1

COc1cc(C)nc(-n2nc(C)cc2OC)n1 [Epirizole]
inactive: [1] 0.997 | Shigella flexneri 1 | Vibrio cholerae 0.981 | [2] 0.992 | P. vulgatus RND KO 0.979 | P. vulgatus WT 0.999 | [3] 1 | [4] 1.01

NCCc1ccc(O)c(O)c1 [Dopamine hydrochloride]
inactive: [1] 1.02 | Shigella flexneri 1.05 | Vibrio cholerae 0.989 | [2] 1.01 | P. vulgatus RND KO 1.03 | P. vulgatus WT 1.02 | [3] 1 | [4] 0.99

O=S(=O)(O)c1cc(O)ccc1O [Ethamsylate diethylammonium salt]
inactive: [1] 1 | Shigella flexneri 0.998 | Vibrio cholerae 0.999 | [2] 1.01 | P. vulgatus RND KO 0.99 | P. vulgatus WT 0.994 | [3] 1 | [4] 0.999

Nc1ccn([C@@H]2O[C@H](CO)[C@@H](O)C2(F)F)c(=O)n1 [Gemcitabine]
inactive: [1] 1.01 | Shigella flexneri 1.04 | Vibrio cholerae 1.01 | [2] 1.03 | P. vulgatus RND KO 1.01 | P. vulgatus WT 1.02 | [3] 0.983

CN1CCN(CC(=O)N2c3ccccc3C(=O)Nc3cccnc32)CC1 [Pirenzepine dihydrochloride]
inactive: [1] 0.993 | Shigella flexneri 1 | Vibrio cholerae 0.988 | [2] 1.01 | P. vulgatus RND KO 1 | P. vulgatus WT 0.98 | [3] 0.999 | [4] 1

NC[C@H]1CC[C@H](C(=O)O)CC1 [Tranexamic acid]
inactive: [1] 1 | Shigella flexneri 1.01 | Vibrio cholerae 1.04 | [2] 1.02 | P. vulgatus RND KO 1.04 | P. vulgatus WT 1.04 | [3] 1 | [4] 1

C=CC1=C(C(=O)O)N2C(=O)[C@@H](NC(=O)/C(=N\OCC(=O)O)c3csc(N)n3)[C@H]2SC1 [Cefixime]
active: [1] 0.00409 | Shigella flexneri 0.0268 | Vibrio cholerae 0.0803 | [2] 0.0395 | P. vulgatus RND KO 0.0155 | P. vulgatus WT 0.0102 | [3] 0.012 | [4] 0.00361

CC(=O)N(O)CCCCCNC(=O)CCC(=O)N(O)CCCCCNC(=O)CCC(=O)N(O)CCCCCN [Deferoxamine mesylate]
inactive: [1] 1.03 | Shigella flexneri 1.03 | Vibrio cholerae 1.03 | [2] 1 | P. vulgatus RND KO 1.04 | P. vulgatus WT 1.07 | [3] 0.998 | [4] 1

CNCCC(Oc1ccc(C(F)(F)F)cc1)c1ccccc1 (configuration not stated) [Fluoxetine hydrochloride]
inactive: [1] 0.996 | Shigella flexneri 1 | Vibrio cholerae 0.975 | [2] 0.991 | P. vulgatus RND KO 0.991 | P. vulgatus WT 0.997 | [3] 1.01 | [4] 0.934

CCCc1cc(=O)[nH]c(=S)[nH]1 [Propylthiouracil]
inactive: [1] 0.987 | Shigella flexneri 0.991 | Vibrio cholerae 1 | [2] 0.993 | P. vulgatus RND KO 1.02 | P. vulgatus WT 1.05 | [3] 1.01 | [4] 0.996

CCCOc1cc(N)ccc1C(=O)OCCN(CC)CC [Propoxycaine hydrochloride]
inactive: [1] 1.02 | Shigella flexneri 1.04 | Vibrio cholerae 1.07 | [2] 1.02 | P. vulgatus RND KO 1.01 | P. vulgatus WT 1.05 | [3] 0.997 | [4] 0.996

Nc1nc2n[nH]nc2c(=O)[nH]1 [Azaguanine-8]
inactive: [1] 1.01 | Shigella flexneri 1.05 | Vibrio cholerae 1.01 | [2] 0.996 | P. vulgatus RND KO 1.01 | P. vulgatus WT 0.999 | [3] 0.987 | [4] 1.01

CC[C@H]1OC(=O)[C@H](C)[C@@H](O[C@H]2C[C@@](C)(OC)[C@@H](O)[C@H](C)O2)[C@H](C)[C@@H](O[C@@H]2O[C@H](C)C[C@H](N(C)C)[C@H]2O)[C@](C)(O)C[C@@H](C)/C(=N\OCOCCOC)[C@H](C)[C@@H](O)[C@]1(C)O [Roxithromycin]
inactive: [2] 0.954 | [3] 0.899
active: [1] 0.84 | Shigella flexneri 0.82 | Vibrio cholerae 0.0242 | P. vulgatus RND KO 0.0176 | P. vulgatus WT 0.0119 | [4] 0.0779

Cc1c(O)c(=O)n(-c2ccccc2)n1C [Antipyrine, 4-hydroxy]
inactive: [1] 1.01 | Shigella flexneri 1.07 | Vibrio cholerae 1.01 | [2] 1.03 | P. vulgatus RND KO 1.01 | P. vulgatus WT 1.06 | [3] 1.01 | [4] 1

CCn1cc(C(=O)O)c(=O)c2cc(F)c(N3CCNCC3)nc21 [Enoxacin]
inactive: P. vulgatus RND KO 0.136 | P. vulgatus WT 0.419
active: [1] 0.00943 | Shigella flexneri 0.0451 | Vibrio cholerae 0.033 | [2] 0.0435 | [3] 0.00979 | [4] 0.00708

CCCOc1ccc(C(=O)OCCN(CC)CC)cc1N [Proparacaine hydrochloride]
inactive: [1] 1 | Shigella flexneri 1.02 | Vibrio cholerae 1.08 | [2] 1 | P. vulgatus RND KO 1.03 | P. vulgatus WT 1.05 | [3] 1.01 | [4] 1.01

COc1ccc(NS(=O)(=O)c2ccc(N)cc2)nn1 [Sulfamethoxypyridazine]
inactive: [1] 1.02 | Shigella flexneri 1.04 | Vibrio cholerae 1.03 | [2] 0.996 | P. vulgatus RND KO 1.02 | P. vulgatus WT 1.04 | [3] 1.01 | [4] 0.986

CO[C@@]1(NC(=O)C(C(=O)O)c2ccc(O)cc2)C(=O)N2C(C(=O)O)=C(CSc3nnnn3C)CO[C@@H]21 (some centres not stated) [Moxalactam disodium salt]
active: [1] 0.00566 | Shigella flexneri 0.0488 | Vibrio cholerae 0.639 | [2] 0.149 | P. vulgatus RND KO 0.0332 | P. vulgatus WT 0.0488

CCCCCCC[N+](CC)(CC)CCCCc1ccc(Cl)cc1 [Clofilium tosylate]
inactive: [1] 1 | Shigella flexneri 0.99 | Vibrio cholerae 1.02 | [2] 1.02 | P. vulgatus RND KO 0.973 | P. vulgatus WT 0.859 | [3] 1.01 | [4] 0.541

COc1cc2ncnc(Nc3ccc(F)c(Cl)c3)c2cc1OCCCN1CCOCC1 [Gefitinib]
inactive: [1] 1.01 | Shigella flexneri 1.02 | Vibrio cholerae 1 | [2] 0.983 | P. vulgatus RND KO 1.07 | P. vulgatus WT 1.07 | [3] 1.01 | [4] 0.928

NCC[C@H](O)C(=O)N[C@@H]1C[C@H](N)[C@@H](O[C@H]2O[C@H](CN)[C@@H](O)[C@H](O)[C@H]2O)[C@H](O)[C@H]1O[C@H]1O[C@H](CO)[C@@H](O)[C@H](N)[C@H]1O [Amikacin hydrate]
inactive: Shigella flexneri 0.985 | Vibrio cholerae 1.01 | P. vulgatus RND KO 1.02 | P. vulgatus WT 1.04 | [3] 1 | [4] 0.995
active: [1] 0.922 | [2] 0.122

Nc1ccc(S(=O)(=O)Nc2ccccn2)cc1 [Sulfapyridine]
inactive: [1] 0.986 | Shigella flexneri 0.95 | Vibrio cholerae 0.984 | [2] 0.994 | P. vulgatus RND KO 1.01 | P. vulgatus WT 1 | [3] 0.998 | [4] 1

OCCN1CCN(CCCN2c3ccccc3C=Cc3ccccc32)CC1 [Opipramol dihydrochloride]
inactive: [1] 0.981 | Shigella flexneri 0.962 | Vibrio cholerae 0.961 | [2] 0.996 | P. vulgatus RND KO 1.01 | P. vulgatus WT 1.01 | [3] 1 | [4] 0.968

CC(C)(C)NC[C@H](O)COc1nsnc1N1CCOCC1 [Timolol maleate salt]
inactive: [1] 0.981 | Shigella flexneri 1.01 | Vibrio cholerae 1.01 | [2] 0.987 | P. vulgatus RND KO 1.01 | P. vulgatus WT 1.01 | [3] 0.999 | [4] 0.999

Cc1cc(-n2c(=O)[nH]c(=O)n(C)c2=O)ccc1Oc1ccc(SC(F)(F)F)cc1 [Toltrazuril]
inactive: [1] 1.01 | Shigella flexneri 0.995 | Vibrio cholerae 1 | [2] 1.01

CN(C)CCCOc1nn(Cc2ccccc2)c2ccccc12 [Benzydamine hydrochloride]
inactive: [1] 1 | Shigella flexneri 0.958 | Vibrio cholerae 0.892 | [2] 0.991 | P. vulgatus RND KO 0.993 | P. vulgatus WT 1.01 | [3] 0.988 | [4] 0.959
